Screens (PubChem)
rCAG binder-1: binds r(CAG) RNA repeats | r(CAG) RNA repeat, TO-PRO-1 dye displacement fluorescence | inhibition, % at 3 µM | hit rate 1.3% among 370,000;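 active means inhibition above the plate cutoff, the mean of all test compounds on that plate plus 3 SD, cut at about 35% in these data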;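 further: 0% = DMSO alone and 100% = 100 µM mitoxantrone as full dye displacement; higher means more dye released from RNA so lower well fluorescence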
UHRF1 MBD2 ctr: blocks human UHRF1 binding to methylated DNA; UHRF1 binding to methylated oligo, TR-FRET; AID 687016; inhibition, % at 4.4 µM; hit rate 0.75% among 370,000; Q96T88; in the data active means inhibition above about 21%;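 further: UHRF1 SRA domain binding a hemimethylated CpG hairpin DNA probe; 0% = median of test compound wells and 100% = reference inhibitor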
Target sequence (Q96T88 whole entry, looked up, the tested form may be a part): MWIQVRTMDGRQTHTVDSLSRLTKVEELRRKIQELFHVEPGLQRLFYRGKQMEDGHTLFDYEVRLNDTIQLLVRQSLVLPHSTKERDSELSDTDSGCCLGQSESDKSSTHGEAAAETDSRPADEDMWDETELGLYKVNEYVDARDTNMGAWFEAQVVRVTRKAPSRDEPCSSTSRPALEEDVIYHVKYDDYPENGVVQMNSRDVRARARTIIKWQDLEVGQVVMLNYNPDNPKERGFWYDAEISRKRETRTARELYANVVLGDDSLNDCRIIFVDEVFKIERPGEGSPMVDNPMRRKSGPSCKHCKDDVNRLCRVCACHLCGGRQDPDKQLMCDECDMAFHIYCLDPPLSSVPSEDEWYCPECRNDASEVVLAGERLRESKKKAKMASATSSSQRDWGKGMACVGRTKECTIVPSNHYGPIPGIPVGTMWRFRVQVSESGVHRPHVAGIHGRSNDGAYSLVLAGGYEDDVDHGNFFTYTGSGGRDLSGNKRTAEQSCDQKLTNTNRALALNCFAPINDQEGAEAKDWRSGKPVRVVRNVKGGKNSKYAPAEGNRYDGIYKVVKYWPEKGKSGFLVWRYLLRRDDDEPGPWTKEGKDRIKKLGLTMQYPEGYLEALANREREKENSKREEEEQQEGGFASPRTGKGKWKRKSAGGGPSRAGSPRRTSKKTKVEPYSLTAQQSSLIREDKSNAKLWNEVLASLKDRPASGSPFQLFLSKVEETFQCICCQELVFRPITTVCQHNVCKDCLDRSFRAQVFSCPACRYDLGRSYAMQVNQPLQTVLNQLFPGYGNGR
MBD2 DNA inh: blocks human MBD2 binding to methylated DNA; TR-FRET, MBD2 binding to methylated oligonucleotide; inhibition, % at 4.4 µM; hit rate 0.31% among 370,000; AID 686964; in the data active means inhibition above about 13%
PG9 binder: binds the HIV-1 gp120 antibody PG9; TR-FRET gp120-PG9 antibody binding; inhibition, % at 6.7 µM; hit rate 0.43% among 360,000; in the data active means inhibition above about 8.5%
LEDGF integ inh: blocks HIV-1 LEDGF/p75-dependent DNA integration. TR-FRET IN-LEDGF/p75 DNA integration, Eu/Cy5. inhibition, % at 3.7 µM. hit rate 0.64% among 370,000;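 active means inhibition above the screen-wide mean plus 3 SD, cut at about 13% in these data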;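 further: signal is the Cy5 over europium emission ratio at 671 and 618 nm; 0% = plate median of compound wells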
DNMT1 inh: blocks human DNA methyltransferase DNMT1; DNMT1 molecular beacon, Hinp1I cleavage, fluorescence; hit rate 0.83% among 360,000; P26358; inhibition (reported as % activation of signal), % at 10 µM; in the data active means inhibition above about 50%
Beacon interf DR: beacon fluorescence artifact, dose response counter-screen; shares compounds with DNMT1 inh; molecular beacon fluorescence, spectral interference counter-screen; IC50, µM; 200 tested, under 10 active
DNMT1 confirm: confirmation of human DNMT1 inhibitors. inhibition, % at 10 µM. hit rate 8% among 2,300. shares compounds with DNMT1 inh. DNMT1 molecular beacon HinP1I cleavage, fluorescence;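 active means average inhibition of at least 30% in the single-concentration confirmation test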
Beacon interf: counter-screen for DNMT1 inhibitors: spectral interference; shares compounds with DNMT1 inh; DNMT1 molecular beacon spectral interference counterscreen, fluorescence 485/520; activation (fluorescence interference), % at 10 µM; hit rate 1% among 2,300;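 active means activation of at least 30% at 10 µM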;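 further: DNMT1 catalytic domain with a HinP1I cleavage step and a FAM/dabcyl DNA beacon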
rCAG bind conf: r(CAG) RNA repeat binding, confirmation. shares compounds with rCAG binder-1. TO-PRO-1 dye displacement fluorescence. inhibition, % at 3 µM. hit rate 70% among 4,300. AID 652065;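 active means inhibition above a per-plate cutoff, the mean inhibition of sample wells plus 3 SD, cut at about 35% in these data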;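 further: loss of TO-PRO-1 fluorescence as compound displaces dye from 1x1 AA loop RNA; 0% = DMSO only wells and 100% = 100 µM mitoxantrone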
DNA CAG counter: disrupts DNA CAG TO-PRO-1 complex, flagging rCAG hits | shares compounds with rCAG binder-1 | d(CAG) DNA oligo TO-PRO-1 dye displacement, fluorescence | inhibition, % at 3 µM | hit rate 94% among 4,300;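 active means inhibition above its plate's cutoff, the mean test-well inhibition plus 3 SD, cut at about 4.8% in these data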;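 further: 0% = DNA dye mix with DMSO and 100% = 100 µM mitoxantrone; hits displace the dye from DNA and so lower well fluorescence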
dCAG dye DR: DNA CAG dye complex inhibition, dose response counter-screen; shares compounds with rCAG binder-1; IC50, µM; hit rate 20% among 250; DNA CAG/GTC duplex TO-PRO-1 dye displacement fluorescence; in the data active means IC50 below about 10 µM
dCAG DNA bind: inhibits DNA CAG/GTC TO-PRO-1 complex, rCAG binder counter-screen. shares compounds with rCAG binder-1. d(CAG) DNA duplex TO-PRO-1 dye displacement, fluorescence. IC50, µM. hit rate 80% among 30
rCAG binder-2: binds r(CAG) RNA repeats in late stage dose response. hit rate 100% among 30. shares compounds with rCAG binder-1. AID 720651. r(CAG) RNA TO-PRO-1 dye displacement, fluorescence. IC50, µM
UHRF1 ctr MBD2: inhibits human UHRF1 binding to methylated oligonucleotide, MBD2 counter-screen. shares compounds with MBD2 DNA inh. TR-FRET. inhibition, % at 4.4 µM. hit rate 25% among 1,000. AID 720530; in the data active means inhibition above about 21%;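 further: UHRF1 SRA domain binding a labeled hemimethylated CpG hairpin DNA; 0% = vehicle only and 100% = reference inhibitor with vehicle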
MBD2 DBD conf: confirmation of human MBD2-DBD methylated oligonucleotide binding inhibitors; shares compounds with MBD2 DNA inh; TR-FRET MBD2-DBD binding to methylated oligonucleotide; inhibition, % at 4.4 µM; hit rate 26% among 1,000; AID 720531; in the data active means inhibition above about 14%
* marks the source's active call; other numbers are inactive results; / = no result shown. An excerpt weighted towards active compounds, which were near 3.5% of everything screened. Unless noted, how the calls were made is not given here.

SMILES | rCAG binder-1 | UHRF1 MBD2 ctr | MBD2 DNA inh | PG9 binder | LEDGF integ inh | DNMT1 inh | Beacon interf DR | DNMT1 confirm | Beacon interf | UHRF1 ctr MBD2 | MBD2 DBD conf | others
Cc1nn(-c2ccccc2)c2nc(-c3ccco3)cc(C(=O)O)c12 | 54* | 14 | 5 | 2 | 16* | 61* | / | 2 | -1 | / | / | rCAG bind conf=71*;DNA CAG counter=27*;dCAG dye DR=4.3*;dCAG DNA bind=6.1*;rCAG binder-2=2.5*
C=C(C)C(=O)Nc1cccc(C2=NOC3(C2)C[C@@H](C(N)=O)N(C(=O)c2cc([N+](=O)[O-])cc([N+](=O)[O-])c2C)C3)c1 (stereo partly specified) | 11 | 34* | 18* | -1 | 9 | 96* | / | 17 | 3 | 24* | 12
Cc1nn(-c2ccccn2)c2nc(-c3cccs3)cc(C(=O)N3CCOCC3)c12 | -4 | -2 | 0 | 1 | -2 | 0 | / | / | / | / | /
COc1cc(OC)cc(C(=O)NC2CC(C)(C)NC(C)(C)C2)c1 | 1 | 2 | 0 | -1 | 2 | -1 | / | / | / | / | /
COC(=O)c1ccc2nc(-c3ccc(F)cc3)c(Cc3ccccc3OC)n2c1 | 7 | 17 | 4 | 0 | -1 | / | / | / | / | / | /
C=C(C)C(=O)Nc1cccc(C2=NOC3(C2)C[C@@H](C(N)=O)N(C(=O)/C=C/CC)C3)c1 (stereo partly specified) | 4 | 67* | 39* | 1 | 9 | 109* | >99 | 42* | 1 | 69* | 43*
CCCCC(CCc1ccccn1)C(=O)c1ccccc1 (stereo unspecified) | -2 | -1 | 2 | 1 | 6 | -1 | / | / | / | / | /
CCN(c1ccccc1)S(=O)(=O)c1cc(C(=O)O)ccc1C | 15 | 60* | 25* | -2 | 9 | 85* | / | 0 | 1 | 51* | 27*
Cc1ccc(O)c(-c2cc(-c3ccccc3[N+](=O)[O-])[nH]n2)c1 | 15 | -3 | 3 | 0 | 2 | -9 | / | / | / | / | /
CC(=O)Nc1cccc(-c2csc(C(O)c3ccccc3)n2)c1 (stereo unspecified) | 2 | 5 | 5 | 0 | 2 | 0 | / | / | / | / | /
O=C(O)c1ccc(-n2cccc2/C=N\NC(=O)c2cc3cc(Br)ccc3o2)cc1 | 50* | 62* | 33* | 0 | 7 | 102* | >99 | 75* | -3 | 66* | 41* | rCAG bind conf=46*;DNA CAG counter=15*
CNc1ccc([N+](=O)[O-])cc1-c1nc2ccccc2[nH]c1=O | 3 | -4 | -7 | -2 | 0 | 51* | / | 1 | -5 | / | /
O=C(OCc1cc(=O)n2ccsc2n1)c1ccccc1NCCO | 12 | 29* | 31* | 1 | -1 | 59* | / | 4 | 3 | 15 | 11
Nc1nc(-c2cc(O)ccc2[N+](=O)[O-])cc(-c2ccccc2)c1[N+](=O)[O-] | 57* | 10 | -1 | 2 | 2 | 60* | / | 5 | -6 | / | / | rCAG bind conf=44*;DNA CAG counter=24*
OC(c1ccc(F)c(F)c1)c1nc(-c2ccc3ccccc3c2)cs1 (stereo unspecified) | 7 | 0 | 2 | -2 | 0 | 45 | / | / | / | / | /
Cc1ccc(F)c(S(=O)(=O)NC(=O)C2(C)CCN2C(=O)Cc2ccc(-c3ccccc3)cc2)c1 (stereo unspecified) | 60* | -2 | -4 | 0 | -2 | 3 | / | / | / | / | / | rCAG bind conf=55*;DNA CAG counter=18*
NC(=O)c1ccc(NC(=O)COC(=O)/C=C/c2ccc(Br)o2)cc1 | 14 | 53* | 27* | 1 | 22* | 90* | / | 2 | 0 | 34* | 22*
Cc1cc(C)c2c(N)c3cccc(C)c3nc2n1 | 15 | 29* | 25* | -1 | -4 | 73* | >99 | 40* | -3 | 38* | 41*
Clc1ccc(C2Nc3cccc4cccc(c34)N2)cc1 | 7 | 1 | 3 | -1 | -4 | -29 | / | / | / | / | /
Cc1ccc2[nH]c3c(=O)n(N)c(C)nc3c2c1 | 6 | 0 | 0 | 1 | 4 | 9 | / | / | / | / | /
C=C(C)C(=O)Nc1cccc(C2=NOC3(C2)C[C@H](C(N)=O)N(C(=O)COc2ccc(Cl)cc2)C3)c1 (stereo partly specified) | 1 | 69* | 51* | 0 | 16* | 98* | >99 | 64* | -2 | 88* | 69*
O=S1(=O)c2c(cccc2N2CC[C@@H](O)C2)O[C@H]2CCN1C2 | 0 | 1 | -4 | / | 3 | / | / | / | / | / | /
CC(C)Oc1ccc(S(=O)(=O)N2CCCCC2)cc1NC(=O)CN1C(=O)NC2(CCCC2)C1=O | -3 | 1 | -6 | 3 | -1 | -1 | / | / | / | / | /
COc1cccc(NC(=O)Cn2cc(C(=O)C3CC3)c3ccccc32)c1 | 5 | -2 | 1 | 1 | 3 | -1 | / | / | / | / | /
